The results in this text go back to PubChem BioAssay (Tox21).

Structures are written as SMILES. Active and inactive are the calls of the source. Unless noted, calls come from the whole dose curve; as a rule, active = well fitted curve in the direction sought with a large enough effect in the repeat runs; inconclusive = weak or mixed curves; inactive = no such curve, though single readings can be large; an effect the other way counts as inactive or inconclusive.

Experiment [1] is described as follows: qHTS assay to identify small molecule antagonists of the thyroid receptor (TR) signaling pathway - cell viability counter screen (AID 743064). Note: nearly all actives have a fitted effect of over 50% in size. Note: potency is the fitted concentration of half-maximal effect. In outline: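 Plate GH3.TRE-Luc cells; incubate 4 h at 37 °C; add compound, then T3 to 1 nM final; incubate 23.5 h; add CellTiter-Fluor; incubate 30 min at 37 °C, 5% CO2; read fluorescence.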
In general terms: In qHTS, concentration-response curves come from the screen itself.

Experiment [2] can be described thus: qHTS assay to identify small molecule antagonists of the thyroid receptor (TR) signaling pathway (AID 743065). Note: nearly all actives have a fitted effect of over 55% in size. Note: potency is the fitted concentration of half-maximal effect. In outline:
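GH3.TRE-Luc rat pituitary cells carrying two TR response elements driving luciferase were plated for 4 h, given compound plus 1 nM T3 (final), and incubated 23.5 h at 37 C. ONE-Glo luminescence measured reporter inhibition; CellTiter-Fluor fluorescence tracked cytotoxicity.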

Experiment [3] relates to thyroid hormone receptor (rat, GH3 cells). The experiment in a line: qHTS assay to identify small molecule agonists of the thyroid receptor (TR) signaling pathway (AID 743066; calls by dose curve).
Experiment [4] in a line: qHTS assay to identify small molecule antagonists of the estrogen receptor alpha (ER-alpha) signaling pathway - cell viability counter screen (AID 743074; calls by dose curve;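 note: HEK293 cells carrying ER-alpha-UAS-bla reporter stimulated with 17beta-estradiol; nearly all actives have a fitted effect of over 45% in size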).
A short description of experiment [5]: qHTS assay to identify small molecule antagonists of the estrogen receptor alpha (ER-alpha) signaling pathway using the BG1 cell line - cell viability counter screen (AID 743081).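 Note: compound given together with 17beta-estradiol as the ER stimulus; series mostly up to about 70 µM; nearly all actives have a fitted effect of over 45% in size.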
A further experiment concerns the target Aromatase (Homo sapiens) (UniProt P11511). The experiment in a line: qHTS assay to identify aromatase inhibitors (AID 743083). Note: nearly all actives have a fitted effect of over 55% in size. Note: potency is the fitted concentration of half-maximal effect.
Experiment [6] in a line: qHTS assay to identify aromatase inhibitors - cell viability counter screen (AID 743084).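 Note: cells stimulated with testosterone during compound exposure; nearly all actives have a fitted effect of over 55% in size.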 Note: potency is the fitted concentration of half-maximal effect.
Experiment [7] deals with Aryl hydrocarbon receptor (Homo sapiens) (UniProt P35869). In words: qHTS assay to identify small molecule that activate the aryl hydrocarbon receptor (AhR) signaling pathway (AID 743085).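 Note: HG2L7.5c1 human HepG2 liver cells with stably integrated DRE-driven firefly reporter; series mostly up to about 70 µM; nearly all actives have a fitted effect of over 15% in size.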 In outline:
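Steps: seed HepG2-AhR-luc cells; allow 5 h at 37C; pin-transfer test compound or vehicle; incubate 24 h at 37C; add viability dye (30 min, 37C) and read fluorescence; add luciferase substrate (30 min, RT) and read luminescence.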

The nature of experiment [8]: qHTS assay to identify small molecule that activate the aryl hydrocarbon receptor (AhR) signaling pathway - cell viability counter screen (AID 743086).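 Note: HepG2 liver cells carrying the AhR DRE luciferase reporter; series mostly up to about 70 µM; nearly all actives have a fitted effect of over 45% in size.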 A digest of the protocol: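 HepG2-AhR-luc (HG2L7.5c1) cells, 4000/well, were preincubated 5 h at 37C, exposed to compound in qHTS format for 24 hr at 37C, then given CellTiter-Fluor for 30 min; viability was read as fluorescence in the reporter wells.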

A short description of experiment [9]: qHTS assay to identify small molecule antagonists of the peroxisome proliferator-activated receptor gamma (PPARg) signaling pathway - cell viability counter screen (AID 743194). Note: nearly all actives have a fitted effect of over 55% in size. A digest of the protocol: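 PPARg-UAS-bla HEK293H cells were plated, rested 5 h at 37 C, then treated with compounds plus rosiglitazone (50 nM final) for 17 h at 37 C; viability was then read by CellTiter-Glo luminescence after 30 min at room temperature.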

Experiment [10] can be described thus: qHTS assay for small molecule agonists of the antioxidant response element (ARE) signaling pathway (AID 743202; active = well fitted activation curve with a large enough effect in the signal ratio in the repeat runs, not every such curve was filed as active; inconclusive = weak or mixed curves, or effect the other way; inactive = no such curve, though single readings can be large or run the other way; the % refers to the signal ratio; note: potency is the fitted concentration of half-maximal effect). A digest of the protocol: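 Following a 16 h, 37 C exposure of reporter HepG2 cells (ARE-driven beta-lactamase, 2,000 cells/well) to compounds, FRET substrate was applied for 2 h at room temperature and fluorescence intensity recorded.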
Experiment [11] in a line: qHTS assay for small molecule agonists of the antioxidant response element (ARE) signaling pathway - cell viability counter screen (AID 743203; calls by dose curve; note: nearly all actives have a fitted effect of over 55% in size). A digest of the protocol: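 Parallel cytotoxicity read-out for the ARE-bla screen: HepG2 reporter cells, 16 hrs with compounds, then CellTiter-Glo luminescence.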
A short description of experiment [12]: qHTS assay for small molecule activators of the heat shock response signaling pathway - cell viability counter screen (AID 743209). Note: nearly all actives have a fitted effect of over 50% in size. A digest of the protocol: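 To flag cytotoxic compounds, HSE-bla HeLa cells plated at 1500 cells/well were dosed for 5 h at 37 C, followed by the reporter FRET read and then CellTiter-Glo, with luminescence recorded 30 min after reagent addition.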

The nature of experiment [13]: qHTS assay for small molecule activators of the heat shock response signaling pathway (AID 743210; active = well fitted activation curve with a large enough effect in the signal ratio in the repeat runs, with a control signal flat, not every such curve was filed as active; inconclusive = weak or mixed curves; the % refers to the signal ratio; note: series mostly up to about 63 µM). In outline: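 Heat shock element–beta-lactamase HeLa reporter cells; qHTS with compounds for 5 h at 37 C; detection by FRET substrate fluorescence after 2.5 h at RT.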
Experiment [14] has as its target Estrogen receptor (Homo sapiens) (UniProt P03372). The experiment in a line: qHTS assay to identify small molecule antagonists of the estrogen receptor alpha (ER-alpha) signaling pathway (AID 743069; active = well fitted curve in the direction sought with a large enough effect in the signal ratio in the repeat runs, not every such curve was filed as active; inconclusive = weak or mixed curves, or effect the other way; inactive = no such curve, though single readings can be large or run the other way; the % refers to the signal ratio). In outline: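 A 17beta-estradiol challenge was applied right after compound transfer to ER-alpha-UAS-bla HEK293 cells previously kept in charcoal-stripped serum. Plates stood 18 hr at 37C and 5% CO2; fluorescence was read following 2 hr FRET substrate loading at room temperature.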

For experiment [15] the target is unchanged. The experiment in a line: qHTS assay to identify small molecule agonists of the estrogen receptor alpha (ER-alpha) signaling pathway (AID 743075; calls by dose curve;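 note: HEK293 GripTite cells with ER-alpha and UAS-driven beta-lactamase reporter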; note: potency is the fitted concentration of half-maximal effect).
Experiment [16] concerns the target Peroxisome proliferator-activated receptor gamma (Homo sapiens) (UniProt P37231). In words: qHTS assay to identify small molecule agonists of the peroxisome proliferator-activated receptor gamma (PPARg) signaling pathway (AID 743094; active = well fitted activation curve with a large enough effect in the signal ratio in the repeat runs, not every such curve was filed as active; inconclusive = weak or mixed curves, or effect the other way; inactive = no such curve, though single readings can be large or run the other way; the % refers to the signal ratio). In outline:
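Fluorescence-based beta-lactamase readout in HEK293H PPARg UAS-bla cells after 17 h compound exposure (37C) and 1 h B/G FRET substrate incubation at room temperature.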

Experiment [17] has as its target Estrogen receptor (Homo sapiens) (UniProt P03372). In words: qHTS assay to identify small molecule agonists of the estrogen receptor alpha (ER-alpha) signaling pathway using the BG1 cell line (AID 743079). Note: nearly all actives have a fitted effect of over 20% in size. Note: potency is the fitted concentration of half-maximal effect.
A short description of experiment [18]: qHTS assay to identify small molecule antagonists of the estrogen receptor alpha (ER-alpha) signaling pathway using the BG1 cell line (AID 743080; calls by dose curve;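 note: BG1 cells stimulated with 17beta-estradiol alongside compound; series mostly up to about 70 µM; nearly all actives have a fitted effect of over 25% in size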). In outline:
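Endogenous full-length ER-alpha in BG1-Luc-4E2 cells drives a stably integrated 4×ERE luciferase gene; compounds were tested against 17beta-estradiol over 21.5 h, with luminescence and multiplexed viability fluorescence recorded.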

For experiment [19], the target named is Peroxisome proliferator-activated receptor gamma (Homo sapiens) (UniProt P37231). The experiment in a line: qHTS assay to identify small molecule antagonists of the peroxisome proliferator-activated receptor gamma (PPARg) signaling pathway (AID 743191; calls by dose curve; note: nearly all actives have a fitted effect of over 30% in size; note: potency is the fitted concentration of half-maximal effect). In outline:
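GeneBLAzer PPARg UAS-bla HEK293H cells carrying a UAS-driven beta-lactamase reporter were plated at 3000 cells/well, preincubated 5 h at 37C, then given compound for 17 h at 37C; LiveBLAzer B/G FRET substrate was read after 1 h at room temperature.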

Aromatase (Homo sapiens), sequence (P11511 whole entry, looked up): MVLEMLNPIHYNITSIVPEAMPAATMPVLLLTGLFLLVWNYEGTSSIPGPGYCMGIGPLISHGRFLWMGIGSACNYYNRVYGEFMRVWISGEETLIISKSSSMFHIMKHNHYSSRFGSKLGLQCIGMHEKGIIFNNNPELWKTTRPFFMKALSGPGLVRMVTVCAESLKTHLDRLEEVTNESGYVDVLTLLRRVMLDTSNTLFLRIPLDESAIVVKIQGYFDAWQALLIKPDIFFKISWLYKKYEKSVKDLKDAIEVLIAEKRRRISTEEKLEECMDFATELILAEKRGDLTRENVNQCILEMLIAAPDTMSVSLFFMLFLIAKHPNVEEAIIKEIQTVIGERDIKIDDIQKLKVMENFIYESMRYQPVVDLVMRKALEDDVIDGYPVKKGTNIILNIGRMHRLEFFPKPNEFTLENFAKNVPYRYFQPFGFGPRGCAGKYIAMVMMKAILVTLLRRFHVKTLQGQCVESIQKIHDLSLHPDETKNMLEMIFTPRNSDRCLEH
Estrogen receptor (Homo sapiens), sequence (P03372 whole entry, looked up): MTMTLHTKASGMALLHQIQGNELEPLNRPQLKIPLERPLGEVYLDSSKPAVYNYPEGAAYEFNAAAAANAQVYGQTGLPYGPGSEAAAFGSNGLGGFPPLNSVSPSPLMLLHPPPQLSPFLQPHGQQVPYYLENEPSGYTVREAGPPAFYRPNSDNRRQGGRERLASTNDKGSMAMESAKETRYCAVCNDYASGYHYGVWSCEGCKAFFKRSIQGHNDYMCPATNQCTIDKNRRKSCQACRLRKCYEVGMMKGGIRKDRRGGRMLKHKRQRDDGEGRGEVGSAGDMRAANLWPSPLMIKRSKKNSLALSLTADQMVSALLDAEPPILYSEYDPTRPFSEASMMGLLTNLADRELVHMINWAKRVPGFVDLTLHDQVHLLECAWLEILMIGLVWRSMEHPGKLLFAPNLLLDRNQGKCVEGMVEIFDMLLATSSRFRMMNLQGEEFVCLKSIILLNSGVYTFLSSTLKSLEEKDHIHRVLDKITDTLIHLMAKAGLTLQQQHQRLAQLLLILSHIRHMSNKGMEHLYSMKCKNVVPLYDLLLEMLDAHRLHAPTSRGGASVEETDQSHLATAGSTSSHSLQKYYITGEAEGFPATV
Aryl hydrocarbon receptor (Homo sapiens), sequence (P35869 whole entry, looked up): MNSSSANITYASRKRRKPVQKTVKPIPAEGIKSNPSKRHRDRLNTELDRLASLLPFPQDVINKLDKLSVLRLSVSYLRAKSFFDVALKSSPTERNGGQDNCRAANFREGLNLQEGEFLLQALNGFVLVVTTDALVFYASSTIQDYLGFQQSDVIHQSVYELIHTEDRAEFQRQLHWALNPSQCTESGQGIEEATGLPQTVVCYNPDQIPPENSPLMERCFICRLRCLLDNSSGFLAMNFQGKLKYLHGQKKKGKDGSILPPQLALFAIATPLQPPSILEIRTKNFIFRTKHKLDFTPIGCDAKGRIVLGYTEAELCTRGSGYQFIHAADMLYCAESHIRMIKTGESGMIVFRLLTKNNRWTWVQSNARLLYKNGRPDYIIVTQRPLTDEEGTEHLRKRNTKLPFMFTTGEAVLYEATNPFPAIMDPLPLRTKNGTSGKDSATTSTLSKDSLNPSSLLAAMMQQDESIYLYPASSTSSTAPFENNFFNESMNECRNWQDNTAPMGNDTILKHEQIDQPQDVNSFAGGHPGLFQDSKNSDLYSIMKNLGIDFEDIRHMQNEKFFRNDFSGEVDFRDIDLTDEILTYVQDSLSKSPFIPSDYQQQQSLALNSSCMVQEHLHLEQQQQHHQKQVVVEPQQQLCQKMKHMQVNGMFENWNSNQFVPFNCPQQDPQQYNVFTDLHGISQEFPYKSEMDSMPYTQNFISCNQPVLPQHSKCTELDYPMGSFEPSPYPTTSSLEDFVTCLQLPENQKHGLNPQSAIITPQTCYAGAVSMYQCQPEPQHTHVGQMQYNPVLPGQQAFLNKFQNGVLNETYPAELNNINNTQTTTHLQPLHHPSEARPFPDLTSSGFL
Peroxisome proliferator-activated receptor gamma (Homo sapiens), sequence (P37231 whole entry, looked up): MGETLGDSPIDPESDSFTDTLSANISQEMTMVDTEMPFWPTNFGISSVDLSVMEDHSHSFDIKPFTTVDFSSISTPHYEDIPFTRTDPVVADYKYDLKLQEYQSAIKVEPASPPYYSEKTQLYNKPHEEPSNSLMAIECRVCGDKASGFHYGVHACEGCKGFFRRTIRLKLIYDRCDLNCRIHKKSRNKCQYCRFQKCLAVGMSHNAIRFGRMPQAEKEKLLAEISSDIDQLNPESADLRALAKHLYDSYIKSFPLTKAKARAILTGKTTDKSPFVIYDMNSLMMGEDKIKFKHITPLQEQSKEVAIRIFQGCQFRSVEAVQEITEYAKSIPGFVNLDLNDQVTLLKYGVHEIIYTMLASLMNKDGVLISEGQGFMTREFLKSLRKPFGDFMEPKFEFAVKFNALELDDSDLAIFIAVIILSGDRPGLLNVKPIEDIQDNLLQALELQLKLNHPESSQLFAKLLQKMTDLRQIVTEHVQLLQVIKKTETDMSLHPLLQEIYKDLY

Turning to `C=C[Si](OCC)(OCC)OCC`, the Potency result (in experiment [1]; in experiment [2]; in experiment [5]; with Aromatase (Homo sapiens); in [6]; in experiment [7]) was “inactive” in each case. The Potency result in experiment [8], in [9], in [10] and in experiment [11] was “inactive” each time. Further, the result in experiment [3], in experiment [4], in experiment [12] and in experiment [13] was inactive.
On to `COC(=O)/C=C/C(C)=C\C=C\C(C)=C\C=C\C=C(C)\C=C\C=C(C)\C=C\C(=O)O`, for which the Potency entry (in experiment [1]; in experiment [2]; in experiment [14]; in [15]; in experiment [5]; with Aromatase (Homo sapiens)) was “inactive” throughout. For the same molecule, the Potency result in [6], in experiment [7], in experiment [8], in experiment [16], in [9] and in experiment [11] was “inactive” each time. The molecule was classed as inactive in experiment [3], in experiment [4], in experiment [12] and in [13].
Take `Oc1ccc(Oc2ccccc2)cc1`: the Potency in experiment [1] is 41 µM (active); in experiment [2] it was 20.6 µM (active); in experiment [15], 0.0736 µM [inconclusive] (active); in experiment [17], 7.3 µM (active); in [10], 18.3 µM (active). Also, the molecule was classed as inactive in experiment [3], in experiment [4] and in experiment [12]. In addition, the Potency entry in experiment [14], in experiment [5], in [6], in experiment [7], in experiment [8] and in experiment [16] was “inactive” each time. The Potency result in experiment [9] and in experiment [11] was “inactive” throughout.
Take `O=C(O)c1ccncc1`: the Potency result (in experiment [1]; in experiment [2]; in experiment [5]; in the experiment with Aromatase (Homo sapiens); in [6]; in experiment [7]) was “inactive” in each case. Also, the Potency entry in experiment [8] and in [11] was “inactive” in each case. Further, the outcome in [3], in experiment [4] and in experiment [13] was inactive.
For the molecule `C=Cc1ccc(C=C)cc1`, the Potency entry in experiment [1], in experiment [2], in experiment [14], in [15], in [17] and in [18] was “inactive” in each case. Besides, the Potency entry (in experiment [5]; with Aromatase (Homo sapiens); in experiment [6]; in [7]; in experiment [8]; in experiment [16]) was “inactive” throughout. In addition, the Potency entry in [19] and in experiment [10] was “inactive” throughout. Further, the molecule was called inactive in experiment [3], in experiment [12] and in [13].
For the molecule `CCC(=O)O[C@@H]1C[C@H]2CC[C@]1(C)C2(C)C`, the Potency result (in [1]; in experiment [2]; in experiment [5]; with Aromatase (Homo sapiens); in [6]; in experiment [7]) was “inactive” each time. Besides, the Potency entry in experiment [8], in experiment [16], in experiment [9], in experiment [10] and in [11] was “inactive” in each case. Also, the outcome in experiment [3], in experiment [4], in [12] and in experiment [13] was inactive.
Regarding `CCOc1cc(OCC)c(C(C)=O)cc1OCC`, the figures for the Potency (in experiment [1]; with Aromatase (Homo sapiens); in experiment [6]) were 19 µM (active), 26.8 µM (active) and 26.8 µM (active), respectively. In addition, the Potency result in experiment [2], in experiment [15], in [18], in [8], in experiment [16] and in [19] was “inactive” in each case. In experiment [11], the Potency result is “inactive”. The result in [3], in [4] and in [12] was inactive.
Take `Nc1ccc(-c2ccc(F)cc2)cc1`: the Potency entry (in [1]; in experiment [2]; in experiment [15]; in experiment [5]; in the experiment with Aromatase (Homo sapiens); in experiment [6]) was “inactive” in each case. For the same molecule, the Potency entry in experiment [8], in experiment [16], in experiment [19], in [9] and in experiment [11] was “inactive” in each case. Also, the call in experiment [3], in [4], in [12] and in experiment [13] was inactive. The Potency in experiment [17] was 54.5 µM (active).
As for `O=C(O)c1ccc2c(c1)nc(C(=O)NC1CCN(C3CC3)CC1)n2Cc1cc(-c2ccc(Cl)s2)on1`, the Potency result in experiment [1], in [2], in experiment [15], in [17], in experiment [18] and in experiment [5] was “inactive” each time. The Potency entry (with Aromatase (Homo sapiens); in [8]; in experiment [9]; in [10]; in experiment [11]) was “inactive” each time. Moreover, the result in experiment [3], in experiment [4], in experiment [12] and in experiment [13] was inactive. For the same molecule, the Potency in [19] is 3.13 µM (active).
